Laboratory results taken from PubChem BioAssay (NCI).
This is part of a sample that, as a whole, favours compounds with a hit. Of some 83,000 tested, about 20% had one in any assay.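 Activity criterion: percent growth below 10, measured after cells in 96-well plates were exposed to a single compound concentration for 48 hours.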 Unmarked numbers belong to inactive results.

The compounds below were run on HL-60(TB) leukemia (assay: NCI-60 one-dose screen, 48 h (100 = growth as untreated, 0 = no growth, -100 = all killed)). Conditions: 10 µM unless noted.

| SMILES | growth [%] |
| --- | --- |
| CCCc1[nH]c(-c2cc(N)ccc2Cl)c2c1C(=O)CCCC2 | 92.4 |
| O=C(O)c1ccc(-n2cc(CNc3cccc(Cl)c3)c(-c3ccc(F)cc3)n2)cc1 | 105 |
| Cc1ccc(NC(=O)c2ccc(CN3CCN(C)CC3)c(C(F)(F)F)c2)cc1Oc1ccc(-c2[nH]nc3ncnc(N)c23)cc1 | 113 |
| Cc1ccc(NC(=O)c2cccc(CN3CCN(C)CC3)c2)cc1Oc1ccc(-c2[nH]nc3ncnc(N)c23)cc1 | 46.8 |
